Bioassay records from PubChem BioAssay.
HEK cytotox: HEK 293 cell cytotoxicity. HEK 293 viability, ATP luminescence (CellTiter-Glo), 48-72 h. Potency, µM (titrated, usually from 115 µM), usual class: inhibitors. hit rate 6.6% among 94,000. AID 1345083; also: nearly all actives have a fitted effect of over 60% in size
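Luminescence from cellular ATP, measured with CellTiter-Glo, indicates HEK 293 viability. Cells plated at 250 cells/well are treated with compound for 48 or 72 hr at 37 degree Celsius before reagent addition.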
hNpr1 antagonist: blocks ANP-stimulated signaling of human Npr1 receptor; HEK293 hNpr1 GloSensor cGMP, ANP-stimulated luminescence; hit rate 1.6% among 76,000; P16066; Potency, µM (doses to about 46.3 µM), actives largely listed as inhibitors; calls by dose curve; also: nearly all actives have a fitted effect of over 60% in size
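HEK293 cells stably expressing human Npr1 and cGMP GloSensor pGS-40F, loaded 2 h with 2% GloSensor reagent, given compound 30 min at room temperature. Luminescence read before and 20 min after 0.1 nM hNppA.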
3T3 cytotox: kills NIH 3T3 cells; NIH 3T3 viability, CellTiter-Glo ATP luminescence, 48-72 h; Potency, µM (doses to about 96.7 µM), most hits filed as inhibitors; hit rate 4.3% among 94,000; also: nearly all actives have a fitted effect of over 55% in size
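Cytotoxicity is measured as loss of cellular ATP: NIH 3T3 cells (400/well) are exposed to compound for 48 or 72 hr at 37 °C, then CellTiter-Glo luminescence is imaged after 10 min at room temperature.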
Luciferase inh: inhibitors of firefly (Photinus pyralis) luciferase; purified P. pyralis luciferase, luminescence, biochemical; P08659; hit rate 2.5% among 76,000; Potency, µM (titrated, usually from 115 µM), usual class: inhibitors; also: nearly all actives have a fitted effect of over 65% in size
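Biochemical qHTS: compound (6-point titration) added to 10uM D-luciferin plus 10uM ATP in Tris acetate pH 7.5 buffer with Mg, Tween-20 and BSA, then purified enzyme at 10nM; light output imaged.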
Numbers stand for hits. This is a sample that favours compounds with a hit; in the whole collection about 11% have one here. Unless noted, calls follow the shape of the dose curve; as a rule, active = well fitted curve in the direction sought with a large enough effect; inconclusive = small, poorly fitted or top-dose-only effect, or another doubt; inactive = no such curve, though single readings can be large; an effect the other way counts as inactive or inconclusive.

How did O=C(Cc1ccc(F)cc1)N1CCC(C(=O)N2CCC(c3nc4ccncc4[nH]3)C2)CC1 (stereo not given) do in these assays?
HEK cytotox: inactive; 3T3 cytotox: inactive

What do the screens show for `Cc1noc(C)c1C(=O)N1CC(N2C(=O)c3c(c(C)nn3-c3ccccc3)C2C2CC2)C1` (stereo not given)?
HEK cytotox: inconclusive; 3T3 cytotox: inactive

Results for O=C(NCCCc1ccccc1)c1n[nH]c2c1CN(C(=O)c1ccccc1Cl)CC2 ?
HEK cytotox: inconclusive; hNpr1 antagonist: inactive; 3T3 cytotox: inconclusive; Luciferase inh: inconclusive

How did O=C(c1ccccc1Cl)N1CCc2nc(-c3ccccc3)nc(-c3ccc(Cl)cc3)c2C1 do in these assays?
HEK cytotox: inconclusive; hNpr1 antagonist: inactive; 3T3 cytotox: inconclusive; Luciferase inh: inactive

How did O=C(c1ccccc1)N1CCC2(CC1)COc1ccccc1CN2 do in these assays?
HEK cytotox: inactive; hNpr1 antagonist: inactive; 3T3 cytotox: inactive; Luciferase inh: inactive

How did C[C@H]1[C@@H]2[C@@H](O)C([C@H](C)C(=O)NCc3ccc(F)cc3)CC[C@@]2(C)CC[C@@H]1NC(=O)c1ccccc1 (stereo not given in full) do in these assays?
HEK cytotox: 40µM; hNpr1 antagonist: inactive; 3T3 cytotox: inconclusive; Luciferase inh: inactive

What do the screens show for `Cc1ccc(S(=O)(=O)N2CCCC(Cn3c(C4CC4)nc4cccnc43)C2)c(C)c1` (stereo not given)?
HEK cytotox: 35.5µM; hNpr1 antagonist: inactive; 3T3 cytotox: inconclusive; Luciferase inh: inactive

What do the screens show for `Cc1ccccc1-c1cc2c(nc1-c1ccccc1)nc(C(=O)NCCN(C)C)n2C`?
HEK cytotox: 35.5µM; hNpr1 antagonist: inconclusive; 3T3 cytotox: 25.1µM; Luciferase inh: inactive

Results for Cc1ccc(-c2c(C(=O)NCCc3ccccc3)nc3sccn23)cc1 ?
HEK cytotox: 45µM; 3T3 cytotox: 18µM

How did COc1ccc(NC(=O)Cn2c(N3CCCCC3)nc(C)c(C)c2=O)cc1Cl do in these assays?
HEK cytotox: 25.1µM; hNpr1 antagonist: inactive; 3T3 cytotox: inconclusive; Luciferase inh: inactive

How did O=C(NCc1nnc2c(-c3nc(C4CC4)no3)cccn12)c1ccccc1Cl do in these assays?
HEK cytotox: inactive; hNpr1 antagonist: inactive; 3T3 cytotox: inactive; Luciferase inh: inactive

How did CC(=O)NC1(C)CCCN(Cc2cccc(-c3ccccc3)c2)C1 (stereo not given) do in these assays?
HEK cytotox: inconclusive; hNpr1 antagonist: inactive; 3T3 cytotox: inconclusive; Luciferase inh: inactive

What do the screens show for `Cc1occc1C(=O)N1CC(F)(F)C[C@H]1c1nc(C2CC2)no1`?
HEK cytotox: inconclusive; hNpr1 antagonist: inactive; 3T3 cytotox: inactive; Luciferase inh: inconclusive

What do the screens show for `O=C1CC(c2ccccc2)N(Cc2ccncc2)CCCN(S(=O)(=O)c2cccnc2)CCN1` (stereo not given)?
HEK cytotox: inactive; hNpr1 antagonist: inactive; 3T3 cytotox: inactive; Luciferase inh: inactive

What do the screens show for `CCOCCCNC(=O)N1CC2CN(C(C)C)CC(C1)O2`?
HEK cytotox: inactive; 3T3 cytotox: inactive

What do the screens show for `Cc1ccc(OCc2nc(C3CCCN3C(=O)Nc3ccc(C)c(F)c3)no2)cc1` (stereo not given)?
HEK cytotox: 89µM; hNpr1 antagonist: inactive; 3T3 cytotox: inconclusive; Luciferase inh: inactive

What do the screens show for `COc1ccc(-c2nnc([C@H]3CCN(C(=O)c4ccc(F)cc4)C3)o2)cc1`?
HEK cytotox: inactive; hNpr1 antagonist: inactive; 3T3 cytotox: inactive; Luciferase inh: inactive

Results for Cc1ccc(S(=O)(=O)N2CCCC(Cn3c(C)nc4cccnc43)C2)c(C)c1 (stereo not given) ?
HEK cytotox: inconclusive; hNpr1 antagonist: inconclusive; 3T3 cytotox: inconclusive; Luciferase inh: inactive

Results for CC(=O)N1CC(CN2C(=O)c3c(c(C)nn3-c3ccccc3)C2C2CC2)C1 (stereo not given) ?
HEK cytotox: inconclusive; 3T3 cytotox: 22.4µM

What do the screens show for `Cc1cnc(-c2ccccc2)n1CC1CCN(C(=O)c2ccsc2)C1` (stereo not given)?
HEK cytotox: inactive; 3T3 cytotox: inactive

How did Cc1ccc(C(=O)N2CCN(Cc3ccccc3-c3ccc(C)c(Cl)c3)CC2)cc1 do in these assays?
HEK cytotox: 39.8µM; 3T3 cytotox: inconclusive

How did CN(Cc1cc(C[C@H]2CNCC[C@H]2CC(=O)N2CCN(c3ccccc3)CC2)no1)c1ccccc1 do in these assays?
HEK cytotox: inconclusive; hNpr1 antagonist: inactive; 3T3 cytotox: 20µM; Luciferase inh: inactive

What do the screens show for `Clc1cccc(-c2cnc([C@@H]3COCCN3C3CCCCC3)[nH]2)c1`?
HEK cytotox: 79.4µM; hNpr1 antagonist: inactive; 3T3 cytotox: inconclusive; Luciferase inh: inactive

Results for N#Cc1ccc(CN2C[C@@H]3C[C@H]2C(=O)N(Cc2ccccc2)c2ccccc2O3)cc1 ?
HEK cytotox: 50.1µM; hNpr1 antagonist: inconclusive; 3T3 cytotox: inconclusive; Luciferase inh: inactive

What do the screens show for `CC(C)c1noc(C2CCCN2C(=O)c2cc(-c3cccs3)n(C)n2)n1` (stereo not given)?
HEK cytotox: inactive; hNpr1 antagonist: inactive; 3T3 cytotox: inactive; Luciferase inh: 32µM

How did CC(C)NC(=O)c1cn2cc(-c3ccccc3)sc2n1 do in these assays?
HEK cytotox: 71µM; 3T3 cytotox: inconclusive

Results for C=CCNC(=O)c1coc(COc2ccc3c(c2)C(c2ccc(C)cc2)N(C(=O)C2CC2)CC3)n1 (stereo not given) ?
HEK cytotox: inconclusive; hNpr1 antagonist: inactive; 3T3 cytotox: inconclusive; Luciferase inh: inactive

What do the screens show for `COCCOC1CN(C2CCN(C(=O)c3ccc4cc[nH]c4c3)CC2)C12CCCCC2` (stereo not given)?
HEK cytotox: inactive; 3T3 cytotox: inconclusive

Results for COc1cccc(CN2CCOC3(CCN(Cc4ccc5[nH]ccc5c4)CC3)C2=O)c1 ?
HEK cytotox: inconclusive; hNpr1 antagonist: inactive; 3T3 cytotox: inconclusive; Luciferase inh: inactive

How did OCC1(Cc2cccc(Cl)c2)CCCN(Cc2nc(-c3ccc(F)cc3)cs2)C1 (stereo not given) do in these assays?
HEK cytotox: 79µM; hNpr1 antagonist: inactive; 3T3 cytotox: inconclusive; Luciferase inh: inactive

What do the screens show for `Fc1ccc2oc([C@H]3CCN(Cc4ccc(F)c(F)c4)C3)nc2c1`?
HEK cytotox: inconclusive; hNpr1 antagonist: inactive; 3T3 cytotox: inactive; Luciferase inh: inactive

What do the screens show for `COc1cccc(CC(=O)N2CCC3(CC2)C(OC)C(=O)N3CC2CC2)c1` (stereo not given)?
HEK cytotox: inactive; 3T3 cytotox: inactive

How did COc1cccc(-c2cn3cc(C(=O)NCC(C)C)nc3s2)c1 do in these assays?
HEK cytotox: 22µM; 3T3 cytotox: inconclusive

What do the screens show for `CC(C)NC(=O)N1CCC(Oc2ccccc2-c2nc(-c3ccccc3)no2)C1` (stereo not given)?
HEK cytotox: inconclusive; hNpr1 antagonist: inactive; 3T3 cytotox: inconclusive; Luciferase inh: inconclusive

Results for COc1cccc(C2CCCCN2Cc2nc(CCc3ccccc3)no2)c1 (stereo not given) ?
HEK cytotox: inactive; hNpr1 antagonist: inactive; 3T3 cytotox: inactive; Luciferase inh: inactive

How did O=C(NCCNC(=O)c1ccc(-c2cncnc2)cc1)Nc1ccccc1F do in these assays?
HEK cytotox: inactive; 3T3 cytotox: inactive

Results for O=C1CCCCC(C(=O)NCc2ccc(OC(F)(F)F)cc2)N1 (stereo not given) ?
HEK cytotox: inactive; 3T3 cytotox: inactive
